Measured values: PMC5540273 (PLoS ONE, 2017)

tested on: T1, MRCKB; settings: concentration: 1 μM,replicates: in singlicate; n = 1
T1 construct: gene CDC42BPB
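Note: KINOMEscan kinase panel screen.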

**Q.** For `CN(C)CCOc1ccc(-c2cc(-c3c[nH]nc3-c3ccccn3)ccn2)cc1` [GW835314], which “%Inh” value is on record?
**A.** Its value is 0%.

**Q.** For `Cl.Cl.NC[C@H](CC1CCCCC1)NC(=O)c1cc(Br)c(-c2ccnc3[nH]ccc23)s1` [GSK1581427], which “%Inh” value is on record?
**A.** The value was 99.4%.

**Q.** Which “%Inh” value does the source give for `CC(C)N1C(=O)Cc2cc(Nc3ncc(C(F)(F)F)c(NCc4cccc(S(C)(=O)=O)c4)n3)ccc21` here?
**A.** The value was 0%.

**Q.** Which “%Inh” value does the source give for `NC(=O)c1cc(-c2ccccc2)cc2c(C3CCNCC3)c[nH]c12` [GSK301362] here?
**A.** The value was 13%.

**Q.** With `Cc1ccc2c(-c3ccncc3)c(-c3ccc(F)cc3)nn2c1.Cl` [GW461484] as the molecule, how does the “%Inh” value read?
**A.** Its value is 0%.

**Q.** For `COc1ccc(C[C@@H](CN)NC(=O)c2cc(Br)c(-c3ccnc4[nH]ccc34)s2)cc1.Cl.Cl` [GSK1389063], which “%Inh” value is on record?
**A.** The value was 99.4%.

**Q.** `Cl.Cl.Nc1nc(-c2ccc3c(N)n[nH]c3c2)cc(N2CCCC(NC(=O)c3ccccc3)C2)n1` (stereo not shown) [GSK2286775] was tested. Which “%Inh” value did it give?
**A.** Its value is 0%.

**Q.** How did the “%Inh” value turn out when `CCN(CC)CCOc1ccc(Nc2ncc3cc(-c4c(Cl)cccc4Cl)c(=O)n(C)c3n2)cc1` [SB-601273] was run?
**A.** The value was 76%.

**Q.** How did the “%Inh” value turn out when `CCN(CC)CCCCNc1ncc2cc(-c3c(Cl)cccc3Cl)c(NC(=O)NC(C)(C)C)nc2n1` was run?
**A.** The value was 0%.

**Q.** Which “%Inh” value does the source give for `Cc1ccc(-n2nc(C(C)(C)C)cc2NC(=O)Nc2ccc(OCCN3CCOCC3)c3ccccc23)cc1` [GW839464] here?
**A.** The value was 49%.

**Q.** How did the “%Inh” value turn out when `C[C@@H]1CCN(C(=O)CC#N)C[C@@H]1N(C)c1ncnc2[nH]ccc12` was run?
**A.** Its value is 0%.

**Q.** For `C[C@H]1Oc2cc(cnc2N)-c2c(nn(C)c2C#N)CN(C)C(=O)c2ccc(F)cc21`, which “%Inh” value is on record?
**A.** The value was 16%.

**Q.** Which “%Inh” value does the source give for `Cc1occc1-c1nc(N)c(OC[C@@H](N)Cc2c[nH]c3ccccc23)cc1-c1cc2c(C)n[nH]c2cn1` [GSK1660450] here?
**A.** Its value is 97.6%.

**Q.** `Cl.Cl.NC[C@H](Cc1ccc(C(F)(F)F)cc1)NC(=O)c1cc(Br)c(-c2ccnc3[nH]ccc23)s1` [GSK1487252] was tested. Which “%Inh” value did it give?
**A.** Its value is 97.7%.

tested on: MST1R; settings: concentration: 1 μM,replicates: in singlicate; n = 1

**Q.** How did the “%Inh” value turn out when `Cl.Oc1cc(-c2nc(-c3ccccc3)[nH]c2-c2ccncc2)ccc1Cl` [SB-386023] was run?
**A.** The value was 22%.

**Q.** Which “%Inh” value does the source give for `Cc1cc(C(=O)Nc2ccc(Oc3ccc4nc(NC(=O)C5CC5)cn4n3)cc2)nn1-c1ccccc1` here?
**A.** Its value is 0%.

**Q.** For `O=C(NCCNc1ccnc(NCc2ccc(F)cc2)n1)c1cc2ccccc2s1` [GSK1379944], which “%Inh” value is on record?
**A.** The value was 4%.

**Q.** How did the “%Inh” value turn out when `CNC(=O)c1ccccc1Sc1ccc2c(/C=C/c3ccccn3)n[nH]c2c1` was run?
**A.** The value was 29%.

**Q.** For `C=CC(=O)Nc1cc2c(Nc3ccc(F)c(Cl)c3)ncnc2cc1OCCCN1CCOCC1` [GW781483], which “%Inh” value is on record?
**A.** The value was 10%.

**Q.** Which “%Inh” value does the source give for `CC(C)Nc1cc(-c2ccc3c(N)n[nH]c3c2)nc(N)n1` [GSK2221681] here?
**A.** Its value is 13%.

**Q.** With `Nc1nc(Nc2ccccc2)cc(-c2ccc3c(N)n[nH]c3c2)n1` [GSK2225749] as the molecule, how does the “%Inh” value read?
**A.** Its value is 0%.

**Q.** With `CN(C)CC(O)COc1ccc(Nc2nccc(-c3cnn4nc(N5CCOCC5)ccc34)n2)cc1` (stereo not shown) [GW767488] as the molecule, how does the “%Inh” value read?
**A.** The value was 16%.

**Q.** With `Cc1cc2cn[nH]c2cc1-c1cccc2c(N)c(C(N)=O)nnc12` as the molecule, how does the “%Inh” value read?
**A.** Its value is 11%.

**Q.** Which “%Inh” value does the source give for `O=C(NCCCN1CCOC1=O)c1cnc(NCc2cc(Cl)ccc2Cl)nc1NC1CCCC1` here?
**A.** The value was 26%.

**Q.** `CCn1c(-c2nonc2N)nc2c(C#CC(C)(C)O)nc(OCCN)cc21.Cl.Cl` [GSK902056] was tested. Which “%Inh” value did it give?
**A.** The value was 43%.

**Q.** With `Cc1n[nH]c2ccc(-c3cc(OC[C@@H](N)Cc4ccccc4)cnc3-c3ccoc3)cc12.O=C(O)C(F)(F)F.O=C(O)C(F)(F)F` [GSK507358] as the molecule, how does the “%Inh” value read?
**A.** The value was 33%.

**Q.** How did the “%Inh” value turn out when `CN(C)CCOc1ccc(-c2cc(-c3c[nH]nc3-c3ccccn3)ccn2)cc1` [GW835314] was run?
**A.** The value was 0%.

**Q.** With `Cl.Cl.NC[C@H](CC1CCCCC1)NC(=O)c1cc(Br)c(-c2ccnc3[nH]ccc23)s1` [GSK1581427] as the molecule, how does the “%Inh” value read?
**A.** The value was 11%.

**Q.** Which “%Inh” value does the source give for `CC(C)N1C(=O)Cc2cc(Nc3ncc(C(F)(F)F)c(NCc4cccc(S(C)(=O)=O)c4)n3)ccc21` here?
**A.** Its value is 0%.

**Q.** `NC(=O)c1cc(-c2ccccc2)cc2c(C3CCNCC3)c[nH]c12` [GSK301362] was tested. Which “%Inh” value did it give?
**A.** The value was 40%.

**Q.** For `Cc1ccc2c(-c3ccncc3)c(-c3ccc(F)cc3)nn2c1.Cl` [GW461484], which “%Inh” value is on record?
**A.** Its value is 38%.

**Q.** `COc1ccc(C[C@@H](CN)NC(=O)c2cc(Br)c(-c3ccnc4[nH]ccc34)s2)cc1.Cl.Cl` [GSK1389063] was tested. Which “%Inh” value did it give?
**A.** Its value is 40%.

**Q.** Which “%Inh” value does the source give for `Cl.Cl.Nc1nc(-c2ccc3c(N)n[nH]c3c2)cc(N2CCCC(NC(=O)c3ccccc3)C2)n1` (stereo not shown) [GSK2286775] here?
**A.** The value was 35%.

**Q.** Which “%Inh” value does the source give for `CCN(CC)CCOc1ccc(Nc2ncc3cc(-c4c(Cl)cccc4Cl)c(=O)n(C)c3n2)cc1` [SB-601273] here?
**A.** The value was 93%.

**Q.** Which “%Inh” value does the source give for `CCN(CC)CCCCNc1ncc2cc(-c3c(Cl)cccc3Cl)c(NC(=O)NC(C)(C)C)nc2n1` here?
**A.** The value was 10%.

**Q.** For `Cc1ccc(-n2nc(C(C)(C)C)cc2NC(=O)Nc2ccc(OCCN3CCOCC3)c3ccccc23)cc1` [GW839464], which “%Inh” value is on record?
**A.** The value was 0%.

**Q.** Which “%Inh” value does the source give for `C[C@@H]1CCN(C(=O)CC#N)C[C@@H]1N(C)c1ncnc2[nH]ccc12` here?
**A.** Its value is 0%.

**Q.** `C[C@H]1Oc2cc(cnc2N)-c2c(nn(C)c2C#N)CN(C)C(=O)c2ccc(F)cc21` was tested. Which “%Inh” value did it give?
**A.** Its value is 0%.

**Q.** How did the “%Inh” value turn out when `Cc1occc1-c1nc(N)c(OC[C@@H](N)Cc2c[nH]c3ccccc23)cc1-c1cc2c(C)n[nH]c2cn1` [GSK1660450] was run?
**A.** The value was 0%.

**Q.** `Cl.Cl.NC[C@H](Cc1ccc(C(F)(F)F)cc1)NC(=O)c1cc(Br)c(-c2ccnc3[nH]ccc23)s1` [GSK1487252] was tested. Which “%Inh” value did it give?
**A.** The value was 44%.
